# Data as given in the supplement of paper PMC10849652.
# About 7,900 targets were measured; listed, in parts, are those with a hit and a random draw of the rest. About 0.6% of all pairs of compound and target were hits. Unmarked numbers belong to inactive results.
# What was measured:
# Experiment in all cases: log2 fold change, soluble protein after heating vs DMSO (PISA); higher = thermal stabilisation; K562 cells, 10 uM, 30 min; active = over 0.2 and 3.5 SD of the protein, either way, in both replicates (recomputed)
# [1] = compound: CC1=C(C=C(C=C1)NC(=O)C2=CC(=CC=C2)C(C)(C)C#N)NC3=CC4=C(C=C3)N=CN(C4=O)C
# Summary of the method: (§1)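 K562 cells (2×10^6 cells/mL) were treated with 10 μM compound for 30 min, and aliquots were heated for 3 min over 48°C-58°C. Pooled aliquots were extracted in PBS with 0.5% NP-40 at 4°C, and the supernatant after 21,000xg for 90 min was measured by TMTpro 16plex LC-MS/MS with channel sums equalised. Reported thermal stability, relative to control samples and from duplicates, is a log2 fold change.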
# [2] = compound: CC1=C(C=C(C=C1)NC(=O)C2=CC(=CC=C2)N(C)C)NC(=O)C3=CC=C(C=C3)O
# Summary of the method: as §1
# [3] = compound: CC1=CC=C(C=C1)SC2=C3C=C(SC3=CN=C2)C(=O)N
# Summary of the method: as §1
# [4] = compound: CC1=NC(=CC=C1)C2=C(N=C(N2)C(C)(C)C)C3=CC4=NC=CN=C4C=C3
# Summary of the method: as §1
# Nexturastat A = compound: CCCCN(Cc1ccc(C(=O)NO)cc1)C(=O)Nc1ccccc1 [Nexturastat A]
# Summary of the method: as §1
# vemurafenib = compound: CCCS(=O)(=O)Nc1ccc(F)c(C(=O)c2c[nH]c3ncc(-c4ccc(Cl)cc4)cc23)c1F [vemurafenib]
# Summary of the method: as §1
# [5] = compound: CCCS(=O)(=O)Nc1ccc(F)c(C(=O)c2c[nH]c3ncc(Cl)cc23)c1F
# Summary of the method: as §1
# [6] = compound: CCCc1cc(C)[nH]c(=O)c1CNC(=O)c1cc(-c2ccnc(N3CCN(C)CC3)c2)cc2c1cnn2C(C)C
# Summary of the method: as §1
# givinostat = compound: CCN(CC)Cc1ccc2cc(COC(=O)Nc3ccc(C(=O)NO)cc3)ccc2c1 [givinostat]
# Summary of the method: as §1
# barasertib = compound: CCN(CCCOc1ccc2c(Nc3cc(CC(=O)Nc4cccc(F)c4)[nH]n3)ncnc2c1)CCOP(=O)(O)O [barasertib]
# Summary of the method: as §1
# [7] = compound: CC[C@@H]1C(=O)N(C)c2cnc(Nc3ccc(C(=O)NC4CCN(C)CC4)cc3OC)nc2N1C1CCCC1
# Summary of the method: as §1
# volasertib = compound: CC[C@@H]1C(=O)N(C)c2cnc(Nc3ccc(C(=O)N[C@H]4CC[C@H](N5CCN(CC6CC6)CC5)CC4)cc3OC)nc2N1C(C)C [volasertib]
# Summary of the method: as §1
# [8] = compound: CC[C@H](C)N1C=C(C2=C(C=C(C=C21)C3=CN=C(C=C3)N4CCNCC4)C(=O)NCC5=C(C=C(NC5=O)C)C)C
# Summary of the method: as §1
# epoxomicin = compound: CC[C@H](C)[C@@H](C(=O)N[C@@H]([C@@H](C)O)C(=O)N[C@@H](CC(C)C)C(=O)[C@]1(CO1)C)NC(=O)[C@H]([C@@H](C)CC)N(C)C(=O)C [epoxomicin]
# Summary of the method: as §1
# [9] = compound: CCn1c(C(=O)N(C2CC2)C2CC2)cc2c3c(ncn3C)c(Nc3cc(C)n(C)n3)nc21
# Summary of the method: as §1
# [10] = compound: CCn1cc(-c2ccnc3[nH]c(-c4cccc(CN(C)C)c4)cc23)c(-c2ccc(NC(=O)N(C)C)cc2)n1
# Summary of the method: as §1
# [11] = compound: CN(C)CC(=O)Nc1ccc2[nH]c(=O)c3ccccc3c2c1
# Summary of the method: as §1
# rosiglitazone = compound: CN(CCOC1=CC=C(C=C1)C[C@H]2C(=O)NC(=O)S2)C3=CC=CC=N3 (racemic) [rosiglitazone]
# Summary of the method: as §1
# [12] = compound: CN1C2=C(C3=C1C(=O)N(N=C3)CC4=CC(=CC=C4)N)SC(=C2)S(=O)C
# Summary of the method: as §1
# [13] = compound: CN1CCC(CNc2ccc3ncc(-c4cccc(OC(F)(F)F)c4)n3n2)CC1
# Summary of the method: as §1
# Chain of UniProt Q13523 (Q13523 whole entry, looked up): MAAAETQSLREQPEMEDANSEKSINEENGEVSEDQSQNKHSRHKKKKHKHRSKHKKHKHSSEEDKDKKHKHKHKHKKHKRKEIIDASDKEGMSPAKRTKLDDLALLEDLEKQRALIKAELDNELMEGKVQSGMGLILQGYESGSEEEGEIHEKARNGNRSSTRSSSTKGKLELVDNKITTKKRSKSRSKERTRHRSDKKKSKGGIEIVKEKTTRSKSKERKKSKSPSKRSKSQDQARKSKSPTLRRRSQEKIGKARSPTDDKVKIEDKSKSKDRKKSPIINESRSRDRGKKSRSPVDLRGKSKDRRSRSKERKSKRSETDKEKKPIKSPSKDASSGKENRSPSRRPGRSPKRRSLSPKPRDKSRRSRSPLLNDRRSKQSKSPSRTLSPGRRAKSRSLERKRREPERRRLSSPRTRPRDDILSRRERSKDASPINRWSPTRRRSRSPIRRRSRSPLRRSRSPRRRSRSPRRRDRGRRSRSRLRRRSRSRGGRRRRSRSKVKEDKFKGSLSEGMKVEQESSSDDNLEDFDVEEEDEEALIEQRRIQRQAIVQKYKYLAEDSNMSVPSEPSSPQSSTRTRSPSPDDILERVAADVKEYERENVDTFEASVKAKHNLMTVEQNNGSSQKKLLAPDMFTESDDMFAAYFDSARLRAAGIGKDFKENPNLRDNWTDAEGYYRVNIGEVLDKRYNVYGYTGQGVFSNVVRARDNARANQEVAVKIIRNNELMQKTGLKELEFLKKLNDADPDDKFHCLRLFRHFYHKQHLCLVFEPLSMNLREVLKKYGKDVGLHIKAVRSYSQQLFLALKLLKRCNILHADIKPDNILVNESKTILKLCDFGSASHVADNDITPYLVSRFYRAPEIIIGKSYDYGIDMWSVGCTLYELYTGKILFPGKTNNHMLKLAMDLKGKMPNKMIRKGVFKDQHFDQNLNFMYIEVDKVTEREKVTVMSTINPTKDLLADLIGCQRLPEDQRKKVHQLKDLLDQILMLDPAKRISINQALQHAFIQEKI
# Chain of UniProt Q9UG56 (Q9UG56 whole entry, looked up): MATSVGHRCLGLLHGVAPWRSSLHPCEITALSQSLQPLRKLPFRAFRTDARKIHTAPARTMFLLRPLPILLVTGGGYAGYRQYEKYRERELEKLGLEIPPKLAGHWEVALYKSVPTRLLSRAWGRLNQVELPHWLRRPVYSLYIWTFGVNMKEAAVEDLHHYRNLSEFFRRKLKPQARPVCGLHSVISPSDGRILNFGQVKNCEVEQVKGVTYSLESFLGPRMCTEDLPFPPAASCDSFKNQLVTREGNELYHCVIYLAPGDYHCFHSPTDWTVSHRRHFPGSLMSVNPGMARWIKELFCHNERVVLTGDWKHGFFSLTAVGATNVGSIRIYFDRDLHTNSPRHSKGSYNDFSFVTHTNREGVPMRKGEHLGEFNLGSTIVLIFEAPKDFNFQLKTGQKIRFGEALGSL
# Chain of UniProt Q9H0R6 (Q9H0R6 whole entry, looked up): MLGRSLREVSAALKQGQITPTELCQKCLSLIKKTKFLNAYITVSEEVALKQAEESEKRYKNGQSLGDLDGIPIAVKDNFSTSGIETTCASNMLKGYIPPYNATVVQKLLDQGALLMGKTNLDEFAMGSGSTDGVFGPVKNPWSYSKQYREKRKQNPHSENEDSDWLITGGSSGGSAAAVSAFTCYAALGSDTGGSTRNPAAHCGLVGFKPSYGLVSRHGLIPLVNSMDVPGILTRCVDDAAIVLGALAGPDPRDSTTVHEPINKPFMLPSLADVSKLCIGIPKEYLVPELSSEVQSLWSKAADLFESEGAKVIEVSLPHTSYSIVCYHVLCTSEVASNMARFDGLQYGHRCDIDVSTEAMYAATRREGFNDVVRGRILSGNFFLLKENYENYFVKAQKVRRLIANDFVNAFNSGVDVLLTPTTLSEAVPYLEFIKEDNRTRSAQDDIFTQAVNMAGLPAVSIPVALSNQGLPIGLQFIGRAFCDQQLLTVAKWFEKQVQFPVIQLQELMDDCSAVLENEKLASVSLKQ
# Chain of UniProt P29590 (P29590 whole entry, looked up): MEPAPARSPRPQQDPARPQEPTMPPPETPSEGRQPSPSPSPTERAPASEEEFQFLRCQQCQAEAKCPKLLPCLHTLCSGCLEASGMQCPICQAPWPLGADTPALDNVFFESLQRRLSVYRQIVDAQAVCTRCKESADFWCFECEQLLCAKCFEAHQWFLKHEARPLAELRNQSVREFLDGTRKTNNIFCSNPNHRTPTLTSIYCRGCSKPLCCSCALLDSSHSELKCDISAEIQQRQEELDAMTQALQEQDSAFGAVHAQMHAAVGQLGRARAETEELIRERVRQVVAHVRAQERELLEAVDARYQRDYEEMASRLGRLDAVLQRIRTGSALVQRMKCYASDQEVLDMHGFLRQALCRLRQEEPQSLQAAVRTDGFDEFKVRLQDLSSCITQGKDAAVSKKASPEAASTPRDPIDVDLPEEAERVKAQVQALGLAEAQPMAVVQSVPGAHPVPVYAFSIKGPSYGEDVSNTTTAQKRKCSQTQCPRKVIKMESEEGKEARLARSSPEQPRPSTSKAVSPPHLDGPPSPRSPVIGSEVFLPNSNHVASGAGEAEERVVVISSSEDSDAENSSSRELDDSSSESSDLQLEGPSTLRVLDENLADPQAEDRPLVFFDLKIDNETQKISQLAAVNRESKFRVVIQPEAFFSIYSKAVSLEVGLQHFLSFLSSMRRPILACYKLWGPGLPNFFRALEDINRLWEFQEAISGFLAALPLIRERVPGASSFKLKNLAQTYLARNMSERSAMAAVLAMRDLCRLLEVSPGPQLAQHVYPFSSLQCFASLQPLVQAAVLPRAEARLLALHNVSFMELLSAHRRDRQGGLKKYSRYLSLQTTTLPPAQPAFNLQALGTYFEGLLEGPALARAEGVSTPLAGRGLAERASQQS
# Chain of UniProt Q9BRP1 (Q9BRP1 whole entry, looked up): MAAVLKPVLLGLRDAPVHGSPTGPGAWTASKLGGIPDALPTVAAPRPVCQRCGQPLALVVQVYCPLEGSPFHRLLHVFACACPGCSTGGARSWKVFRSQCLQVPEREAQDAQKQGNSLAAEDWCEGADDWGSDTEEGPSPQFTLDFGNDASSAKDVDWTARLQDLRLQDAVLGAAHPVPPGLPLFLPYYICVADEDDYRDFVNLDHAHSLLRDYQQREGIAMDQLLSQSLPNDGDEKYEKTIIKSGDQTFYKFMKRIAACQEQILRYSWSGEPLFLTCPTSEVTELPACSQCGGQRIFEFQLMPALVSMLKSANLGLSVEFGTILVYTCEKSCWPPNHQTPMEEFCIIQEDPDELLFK
# Chain of UniProt Q08752 (Q08752 whole entry, looked up): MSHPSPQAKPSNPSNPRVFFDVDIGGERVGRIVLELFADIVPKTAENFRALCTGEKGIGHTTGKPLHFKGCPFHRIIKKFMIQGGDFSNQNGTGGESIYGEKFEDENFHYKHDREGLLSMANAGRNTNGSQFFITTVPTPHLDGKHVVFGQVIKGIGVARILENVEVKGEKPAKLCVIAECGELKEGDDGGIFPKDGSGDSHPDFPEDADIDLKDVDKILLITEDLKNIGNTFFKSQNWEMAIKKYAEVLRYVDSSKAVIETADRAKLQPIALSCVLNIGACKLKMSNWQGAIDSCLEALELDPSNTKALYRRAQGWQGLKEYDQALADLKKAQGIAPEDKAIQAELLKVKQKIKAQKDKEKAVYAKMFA
# Chain of UniProt Q05209 (Q05209 whole entry, looked up): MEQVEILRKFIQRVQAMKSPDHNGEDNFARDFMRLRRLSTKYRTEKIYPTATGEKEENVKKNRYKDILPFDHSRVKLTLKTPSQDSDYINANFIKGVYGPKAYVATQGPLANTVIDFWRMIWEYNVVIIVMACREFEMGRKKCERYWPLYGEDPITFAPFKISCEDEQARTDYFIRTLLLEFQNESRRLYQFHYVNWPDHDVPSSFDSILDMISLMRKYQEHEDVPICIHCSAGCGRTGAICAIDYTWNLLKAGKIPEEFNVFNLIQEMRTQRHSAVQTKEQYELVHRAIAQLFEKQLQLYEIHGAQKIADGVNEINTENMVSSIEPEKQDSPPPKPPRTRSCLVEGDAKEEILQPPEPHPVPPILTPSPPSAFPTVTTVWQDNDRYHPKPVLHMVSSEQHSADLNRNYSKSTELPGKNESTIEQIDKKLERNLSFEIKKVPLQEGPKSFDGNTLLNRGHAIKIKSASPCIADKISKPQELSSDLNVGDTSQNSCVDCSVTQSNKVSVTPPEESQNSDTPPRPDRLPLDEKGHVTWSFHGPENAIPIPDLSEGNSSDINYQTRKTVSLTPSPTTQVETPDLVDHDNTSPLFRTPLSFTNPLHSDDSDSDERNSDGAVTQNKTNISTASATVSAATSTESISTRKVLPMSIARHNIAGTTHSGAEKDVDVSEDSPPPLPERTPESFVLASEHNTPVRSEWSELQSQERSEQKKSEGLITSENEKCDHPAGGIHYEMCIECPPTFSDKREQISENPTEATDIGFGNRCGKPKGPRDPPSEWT
# Chain of UniProt Q13356 (Q13356 whole entry, looked up): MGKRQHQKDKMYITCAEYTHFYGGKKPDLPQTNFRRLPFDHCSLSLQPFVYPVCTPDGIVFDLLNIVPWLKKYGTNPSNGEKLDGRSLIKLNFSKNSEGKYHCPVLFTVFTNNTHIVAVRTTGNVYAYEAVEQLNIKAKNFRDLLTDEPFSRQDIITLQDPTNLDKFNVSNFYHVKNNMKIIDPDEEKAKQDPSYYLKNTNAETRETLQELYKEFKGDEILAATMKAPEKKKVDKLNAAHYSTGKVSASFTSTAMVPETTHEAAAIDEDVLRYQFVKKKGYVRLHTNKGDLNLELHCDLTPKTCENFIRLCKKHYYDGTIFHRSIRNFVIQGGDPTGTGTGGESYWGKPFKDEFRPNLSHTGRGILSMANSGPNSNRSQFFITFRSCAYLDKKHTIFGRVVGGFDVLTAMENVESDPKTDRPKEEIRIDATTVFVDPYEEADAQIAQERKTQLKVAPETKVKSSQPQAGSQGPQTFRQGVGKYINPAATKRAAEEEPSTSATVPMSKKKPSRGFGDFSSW
# Chain of UniProt Q96A00 (Q96A00 whole entry, looked up): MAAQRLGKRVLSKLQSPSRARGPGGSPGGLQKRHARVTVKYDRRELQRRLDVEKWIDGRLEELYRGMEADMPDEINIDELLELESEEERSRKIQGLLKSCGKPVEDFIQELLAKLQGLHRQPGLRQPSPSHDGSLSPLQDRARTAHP
Target,log2 fold change [1],log2 fold change [2],log2 fold change [3],log2 fold change [4],log2 fold change (Nexturastat A),log2 fold change (vemurafenib),log2 fold change [5],log2 fold change [6],log2 fold change (givinostat),log2 fold change (barasertib),log2 fold change [7],log2 fold change (volasertib),log2 fold change [8],log2 fold change (epoxomicin),log2 fold change [9],log2 fold change [10],log2 fold change [11],log2 fold change (rosiglitazone),log2 fold change [12],log2 fold change [13]
PSMB4 (UniProt P28070),-0.026,0.02,-0.075,-0.031,0.023,-0.027,-0.029,0.008,-0.008,-0.052,0.073,0.114,-0.043,-0.202,0.011,0.031,-0.028,-0.045,0.021,0.057
PDCD2L (UniProt Q9BRP1),-0.001,-0.104,0.052,0.068,0,-0.038,0.079,0.045,-0.088,0.069,-0.201,-0.435 (active),0.017,0.07,-0.107,-0.171,0.038,0.018,-0.038,-0.073
PCYT1A (UniProt P49585),-0.049,-0.038,-0.045,0.035,-0.034,0.052,0.043,-0.092,-0.024,0.044,-0.219,-0.332 (active),0.042,0.028,-0.029,-0.019,0.017,0.008,-0.022,-0.111
PPIL1 (UniProt Q9Y3C6),-0.002,0.023,0,-0.024,0.025,-0.045,0.027,-0.016,-0.038,0.033,0.014,-0.051,0.01,-0.024,-0.042,0.02,-0.014,0.035,0.049,0.018
PGGT1B (UniProt P53609),-0.062,0.006,0.002,0.035,-0.073,-0.022,-0.023,-0.025,0.009,0.035,0.056,0.098,0.004,-0.011,0.031,-0.026,-0.009,0.032,-0.101,-0.008
PML (UniProt P29590),-0.024,-0.001,-0.009,-0.02,-0.002,-0.044,0.018,-0.007,-0.014,0.01,-0.051,-0.136,0.027,-0.021,-0.001,-0.024,-0.049,0.026,0.015,-0.045
PRPF38A (UniProt Q8NAV1),0.005,-0.023,-0.058,0.017,0.019,-0.118,-0.089,0.065,0.005,-0.024,-0.029,-0.016,0,0.048,-0.011,0.031,0.051,0.031,-0.037,-0.081
PLBD1 (UniProt Q6P4A8),0.005,-0.023,0.032,-0.039,0.005,0.069,-0.014,0.006,-0.013,0.027,-0.063,-0.076,-0.022,-0.016,-0.005,-0.028,0.088,-0.049,-0.01,-0.352 (active)
PRKAR2A (UniProt P13861),0.141,0.001,0.011,-0.033,0.008,-0.021,-0.021,0.019,0.024,-0.001,0.03,-0.024,0.046,-0.031,-0.007,-0.033,0.047,0.011,0.077,0.023
PTDSS1 (UniProt P48651),0.005,-0.006,0.08,-0.01,0.192,-0.055,0.019,-0.007,0.072,0.03,0.004,0.009,-0.069,-0.035,-0.019,0.124,0,0.031,0.177,-0.081
QRSL1 (UniProt Q9H0R6),-0.001,-0.079,0.018,0.041,-0.09,0.086,0.061,0.093,0.033,0.044,0.044,-0.167,0.069,0.027,-0.003,-0.029,0.023,0.055,-0.053,-0.095
PRPF3 (UniProt O43395),0.05,-0.025,0.038,0.117,-0.087,0.1,0.081,-0.005,0.086,0.028,-0.114,-0.34 (active),0.069,0.069,-0.05,-0.062,0.116,0.059,0.004,-0.17
PPIL2 (UniProt Q13356),0.005,-0.084,0.04,0.023,-0.059,0.113,0.123,0.016,0.123,0.073,-0.196,-0.599 (active),0.159,0.142,-0.098,-0.031,0.08,0.043,-0.019,-0.022
PTPA (UniProt Q15257),0.001,-0.01,0.004,0.014,-0.006,0.044,-0.017,-0.046,-0.005,-0.007,-0.007,0.004,-0.012,0.051,-0.017,-0.06,-0.002,0.008,-0.072,-0.009
PELO (UniProt Q9BRX2),-0.005,-0.051,0.042,-0.039,0.161,-0.13,0.007,0.055,0.192,0.045,-0.017,-0.387,0.09,-0.058,-0.068,0.007,-0.017,0.085,0.138,-0.312
PSMD12 (UniProt O00232),0.066,-0.004,-0.005,-0.011,0.047,-0.031,0.009,0.052,-0.002,-0.044,0.03,0.158,0.02,-0.278,-0.008,0.017,-0.007,-0.038,0.01,0.062
PTPN12 (UniProt Q05209),-0.026,-0.071,-0.037,-0.034,0.162,-0.002,0.04,0.07,0.072,0.127,-0.119,-0.465 (active),0.063,-0.012,-0.077,0.027,0.015,0.014,0.079,-0.043
PRPF4B (UniProt Q13523),-0.024,0.018,-0.079,-0.082,0.158,0.052,0.03,-0.098,0.082,-0.05,0.025,-0.17,0.027,-0.174,-0.005,0.104,-0.049,0.011,0.081,0.019
PARL (UniProt Q9H300),0,0.025,0.02,0.002,-0.098,-0.014,0.057,-0.036,0.068,-0.022,-0.059,-0.008,-0.009,-0.076,0.031,-0.062,-0.035,0.035,-0.004,-0.134
PPP1R14A (UniProt Q96A00),-0.002,-0.04,0.004,0.051,-0.006,-0.005,-0.054,0.062,-0.004,0.013,0.002,0.051,0,0.058,-0.023,-0.067,-0.04,0.016,-0.027,-0.091
PRKAR1A (UniProt P10644),0.15,-0.051,0.059,-0.103,0.053,-0.028,-0.085,0.203,0.055,-0.01,0.213,-0.054,-0.068,-0.122,0.071,0.001,0.023,-0.032,0.132,0.705 (active)
PISD (UniProt Q9UG56),-0.015,0.002,0.013,0.085,0.022,-0.068,0.049,0.009,0.024,0.026,-0.136,-0.117,-0.017,-0.002,-0.029,-0.076,-0.113,0.027,-0.036,-0.192
PIGG (UniProt Q5H8A4),0.016,-0.003,0.004,-0.007,0.018,0.359,-0.019,-0.045,0.001,0.001,-0.062,0.022,0.037,-0.017,-0.049,-0.022,0.009,0.015,-0.04,0.093
PTRH2 (UniProt Q9Y3E5),0.009,-0.007,0.032,0.144,-0.078,-0.05,-0.009,-0.025,-0.064,-0.022,-0.004,-0.09,0.013,-0.018,-0.003,-0.067,0.057,0.001,-0.042,0.018
PPID (UniProt Q08752),0.011,-0.047,0.091,0.005,0.008,0.097,0.105,0.104,0.122,0.057,-0.076,-0.366 (active),0.132,0.026,-0.046,-0.058,0.087,0.062,-0.015,-0.173
PITRM1 isoform 2 (UniProt Q5JRX3),0.21,-0.064,0.047,0.073,-0.152,0.002,-0.002,0.018,-0.047,-0.03,0.048,0.489 (active),0.166,-0.029,0.074,-0.084,0.023,0.03,-0.124,-0.189
